PubChem BioAssay AID1159580 (chemical genetic matrix, 2015)
Values joined by “and” are separate entries in the source; they are usually repeats but may differ in a detail not shown here. Equal entries are not always repeated. Out of some 5,500 compounds screened, about 2,000 (36%) were called active. Not shown: some 18% with an inconclusive outcome. Cut-off read from the data, not from the text of the source: active = normalized growth mostly below about 0.91 (no sharp cut-off); inconclusive = no clear call, values can overlap the other calls; inactive = mostly above about 0.92. The list shows a part of the results.

Experiment: chemical genetic growth profiling, strain panel (AID 1159580);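 note: tested at 20 µM; growth read once vehicle control cultures reached saturation at 30 °C; 1 = growth at the plate median or of vehicle wells; lower values mean less growth of the strain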
Conditions: S. cerevisiae deletion strains, growth OD

Measured: normalized growth

CCn1cc(C(=O)O)c(=O)c2cc(F)c(N3CCNCC3)nc21
inactive: locus YAL013W, strain DEP1, hits give low values 1.01 | locus YAL021C, strain ccr4, hits give low values 0.939 | locus YAL026C, strain drs2, hits give low values 0.985 | locus YAL030W, strain snc1, hits give low values 0.982 | locus YBL061C, strain skt5, hits give low values 0.991 | locus YBR009C, strain hhf1, hits give low values 0.992 | locus YBR021W, strain FUR4, hits give low values 1.01 | locus YBR023C, strain chs3, hits give low values 0.983 | locus YBR171W, strain sec66, hits give low values 0.984 | locus YBR229C, strain ROT2, hits give low values 1.01 | locus YBR231C, strain swc5, hits give low values 0.998 | locus YBR279W, strain paf1, hits give low values 0.982 | locus YCL011C, strain gbp2, hits give low values 0.987 | locus YCL016C, strain dcc1, hits give low values 0.986 | locus YCL029C, strain bik1, hits give low values 1 | locus YCL061C, strain MRC1, hits give low values 0.987 | locus YCL069W, strain vba3, hits give low values 0.97 | locus YCR088W, strain abp1, hits give low values 0.982 | locus YDL005C, strain med2, hits give low values 0.978 | locus YDL035C, strain GPR1, hits give low values 1.02 | locus YDL040C, strain nat1, hits give low values 0.983 | locus YDL074C, strain BRE1, hits give low values 1 | locus YDL101C, strain DUN1, hits give low values 1.01 | locus YDL134C, strain PPH21, hits give low values 1.03 | locus YDL185W, strain tfp1, hits give low values 1.03 | locus YDL192W, strain arf1, hits give low values 1.02 | locus YDR001C, strain nth1, hits give low values 0.978 | locus YDR069C, strain doa4, hits give low values 0.982 | locus YDR101C, strain arx1, hits give low values 1 | locus YDR137W, strain rgp1, hits give low values 0.939 | locus YDR159W, strain sac3, hits give low values 0.962 | locus YDR162C, strain NBP2, hits give low values 1.02 | locus YDR195W, strain ref2 0.97 | locus YDR297W, strain sur2, hits give low values 0.971 | locus YDR318W, strain mcm21, hits give low values 1.02 | locus YDR334W, strain swr1, hits give low values 0.974 | locus YDR335W, strain msn5, hits give low values 0.979 | locus YDR388W, hits give low values 1.01 | locus YDR392W, strain spt3, hits give low values 0.946 | locus YDR502C, strain sam2, hits give low values 1.01 | locus YEL003W, strain gim4, hits give low values 0.985 | locus YEL037C, strain rad23, hits give low values 0.975 | locus YEL061C, strain CIN8 (second series), hits give low values 0.979 | locus YEL061C, strain CIN8, hits give low values 1.01 | locus YER015W, strain faa2, hits give low values 0.982 | locus YER016W, strain bim1, hits give low values 0.984 | locus YER110C, hits give low values 1.02 | locus YER111C, strain swi4, hits give low values 0.985 | locus YER155C, strain BEM2 (second series), hits give low values 0.956 | locus YER155C, strain BEM2, hits give low values 1.01 | locus YER167W, strain BCK2, hits give low values 1.03 | locus YFR010W, strain ubp6, hits give low values 0.984 | locus YGL078C, strain dbp3, hits give low values 1.01 | locus YGL086W, strain mad1, hits give low values 1.01 | locus YGL167C, strain pmr1, hits give low values 0.976 | locus YGL173C, strain kem1, hits give low values 0.98 | locus YGL227W, strain vid30, hits give low values 0.987 | locus YGL240W, strain doc1, hits give low values 0.975 | locus YGL248W, strain PDE1, hits give low values 1.01 | locus YGL253W, strain hxk2, hits give low values 0.994 | locus YGR135W, strain pre9, hits give low values 1.03 | locus YGR252W, strain gcn5, hits give low values 1.01 | locus YHR013C, strain ard1, hits give low values 0.966 | locus YHR027C, strain rpn1, hits give low values 0.994 | locus YHR030C, strain SLT2, hits give low values 1.01 | locus YHR079C, strain IRE1 (second series), hits give low values 1.01 | locus YHR079C, strain IRE1, hits give low values 1.03 | locus YHR094C, strain hxt1, hits give low values 1.02 | locus YHR129C, strain ARP1, hits give low values 1.01 | locus YHR142W, strain chs7, hits give low values 0.984 | locus YHR200W, strain rpn10, hits give low values 1.01 | locus YIL066C, strain RNR3, hits give low values 1.02 | locus YIL073C, strain SPO22, hits give low values 1.08 | locus YIL125W, strain kgd1, hits give low values 1.01 | locus YIR030C, strain dcg1, hits give low values 1.01 | locus YJL092W, strain hpr5, hits give low values 0.991 | locus YJL095W, strain BCK1 (second series), hits give low values 0.985 | locus YJL095W, strain BCK1, hits give low values 1 and 1.04 | locus YJL115W, strain asf1, hits give low values 0.963 | locus YJL129C, strain trk1, hits give low values 0.943 | locus YJL134W, strain LCB3, hits give low values 1 | locus YJL154C, strain vps35, hits give low values 0.961 | locus YJL164C, strain tpk1, hits give low values 0.992 | locus YJL166W, strain qcr8, hits give low values 0.981 | locus YJL168C, strain set2, hits give low values 1.01 | locus YJL187C, strain SWE1 (second series), hits give low values 1 | locus YJL187C, strain SWE1, hits give low values 0.981 | locus YJR043C, strain POL32, hits give low values 0.992
